The target of experiment [1] is Platelet-activating factor acetylhydrolase (Homo sapiens) (UniProt Q13093). Kind of experiment: pPAFAH (PLA2G7) enzyme inhibitors, confirmation, biochemical, fluorescence polarization, human (AID 463230).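 Also: 0% = enzyme with DMSO and 100% = wells lacking pPAFAH enzyme.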 Conditions: recombinant pPAFAH, FP-Rh probe fluorescence polarization; at 3.39 µM; stronger effect = higher value. (In general: Polarisation of emitted light reports the rotation of a fluorescent probe.)

Experiment [2] concerns the target Protein-arginine deiminase type-4 (Homo sapiens) (UniProt Q9UM07). Kind of experiment: human PAD4 inhibitors, confirmation, biochemical, fluorescence polarization (AID 488796;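 active = mean inhibition across replicates above the hit cutoff set by the earlier primary screen, cut at about 15% in these data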;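 also: inhibitors block active-site labeling by the probe so polarization falls; 0% = PAD4 with probe and DMSO and 100% = probe without PAD4 enzyme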). Particulars: recombinant PAD4, RCA probe fluorescence polarization; at 6.36 µM; stronger effect = higher value.
Experiment [3] addresses Serine protease HTRA1 (Homo sapiens) (UniProt Q92743). Briefly: HTRA1 protease inhibitors, retest, confirmation, biochemical, fluorescence polarization (AID 540248;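 active = mean inhibition over three repeats above a set limit taken from the earlier primary screen, cut at about 37% in these data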;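 also: 0% = HTRA1 with DMSO and 100% = wells lacking HTRA1; inhibitors block probe binding so polarization drops and inhibition rises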). Particulars: recombinant HTRA1, FP-rhodamine activity-based probe, at 5.96 µM, stronger effect = higher value.
Experiment [4] concerns the target Insulin-degrading enzyme (Homo sapiens) (UniProt P14735). Briefly: human IDE inhibitors in live cells, confirmation, fluorescence polarization, HEK cells, FAbetaB substrate (AID 435028;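 active = mean inhibition across triplicate wells above the cutoff set by the earlier primary insulin-degrading enzyme screen, cut at about 16% in these data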;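 also: 0% = DMSO wells and 100% = 60 µM reference IDE inhibitor Ii1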). Particulars: FAbetaB cleavage, at 5.59 µM, stronger effect = higher value.
Experiment [5] in a line: cytotoxicity in HEK cells, cytotoxicity control for IDE inhibitor project, cell-based, luminescence (AID 449730; in the data active = inhibition above about 22%;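 also: 0% = vehicle wells and 100% = reference cytotoxic drug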). Conditions: HEK293 cytotoxicity, ATP luminescence; at 5.59 µM; stronger effect = higher value.
Experiment [6] has as its target (Lyso)-N-acylphosphatidylethanolamine lipase (Mus musculus) (UniProt Q8VD66). Briefly: ABHD4 inhibitors, retest, confirmation, biochemical, fluorescence polarization, mouse (AID 720658;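 active = mean inhibition across replicates above the hit cutoff set in the primary screen, cut at about 30% in these data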;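 also: 0% = wild-type ABHD4 with DMSO and 100% = catalytically dead S159A mutant with DMSO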). Particulars: purified mABHD4, FP-Rh probe fluorescence polarization; at 8.92 µM; stronger effect = higher value.
For experiment [7], the target named is Nuclear receptor coactivator 3 (Homo sapiens) (UniProt Q9Y6Q9). Briefly: SRC3 coactivator transcriptional activity inhibitors, confirmation, cell-based, luminescence, quadruplicate (AID 588792;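 active = mean inhibition over 43.08%, the solvent-only control mean plus 3 SD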;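 also: 0% = DMSO treated cells and 100% = gossypol at 36 µM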). Particulars: HEK293 GAL4-SRC3 luciferase reporter, at 3.6 µM, stronger effect = higher value.
The test system of experiment [8] is transactivating tegument protein VP16 (Human herpesvirus 1), Gal4-VP16 luciferase reporter. Kind of experiment: VP16 transactivation inhibitors, counter-screen for SRC3 inhibitor project, cell-based, luminescence, high throughput (AID 588794; in the data active = inhibition above about 30%). Particulars: mammalian cells, VP16-driven luciferase reporter luminescence; at 3.6 µM; stronger effect = higher value.
In experiment [9] the test system is transactivating tegument protein VP16 (Human herpesvirus 1). Kind of experiment: VP16 transactivation reporter inhibitors, counter-screen for SRC2 inhibitor project, cell-based, luminescence, single concentration (AID 652007; in the data active = inhibition above about 36%). Particulars: cell-based VP16 transactivation luciferase reporter, at 8.9 µM, stronger effect = higher value.
For experiment [10], the target named is Nuclear receptor coactivator 2 (Homo sapiens) (UniProt Q15596). Kind of experiment: SRC2 coactivator transcriptional activity inhibitors, confirmation, cell-based, luminescence, HEK293, triplicate (AID 652008;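 active = mean inhibition above 46.5%, the solvent-only control mean plus 3 SD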;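 also: 0% = DMSO-treated cells and 100% = Gossypol at 36 µM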). Conditions: HEK293 GAL4-SRC2 luciferase reporter, at 8.9 µM, stronger effect = higher value.
The nature of experiment [11]: Gal4-VP16 luciferase reporter inhibitors, counter-screen for COUP-TFII antagonist project, cell-based, luminescence, HEK293 (AID 687007; in the data active = inhibition above about 13%). Particulars: at 8.5 µM, stronger effect = higher value. For orientation: A reporter such as luciferase makes a cellular process visible.
Experiment [12] addresses COUP transcription factor 2 (Homo sapiens) (UniProt P24468). Briefly: NR2F2 transcriptional activity inhibitors, confirmation, cell-based, luciferase reporter, HEK293, triplicate (AID 687008;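 active = mean inhibition over three repeats above a set limit taken from the earlier primary screen, cut at about 38% in these data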;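 also: 100% = cells given the luciferase reporter alone without the COUP-TF2 vector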). Conditions: HEK293 NGFI-A luciferase reporter, luminescence; at 8.5 µM; stronger effect = higher value.
The target in experiment [13] is Platelet-activating factor acetylhydrolase IB subunit alpha1 (Homo sapiens) (UniProt Q15102). Kind of experiment: PAFAH1B3 enzyme inhibitors, confirmation, biochemical, fluorescence polarization, human (AID 493032;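 active = average inhibition over triplicate runs above the hit cutoff set in the earlier primary screen, cut at about 25% in these data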;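 also: 0% = enzyme with DMSO and 100% = wells lacking PAFAH1B3 protein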). Particulars: recombinant PAFAH1B3, FP-Rh activity-based probe, at 3.39 µM, stronger effect = higher value.
The target in experiment [14] is Toll-like receptor 9 (Homo sapiens) (UniProt Q9NR96). Kind of experiment: TLR9-MyD88 association inhibitors, retest, confirmation, cell-based, CHO, BLA complementation, fluorescence, triplicate (AID 540250;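 active = mean inhibition across three repeats above about 21% taken from the earlier screen, limit read from the data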;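 also: blue over green emission ratio reports constitutive TLR9 MyD88 association via BLA complementation; 0% = DMSO vehicle wells and 100% = clavulanate BLA inhibitor wells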). Particulars: CCF4 FRET ratio, at 4.98 µM, stronger effect = higher value.
A short description of experiment [15]: beta-lactamase reporter inhibitors in CHO cells, artefact control for TLR9-MyD88 binding inhibitor project, cell-based, fluorescence (AID 540251;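 active = mean inhibition above a 50% cutoff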;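 also: counterscreen of TLR9-MyD88 hits on CMV-driven BLA in CHO-K1 cells; 0% = DMSO alone and 100% = clavulanate blocking BLA; higher means less blue over green ratio so more BLA blockade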). Particulars: CHO-BLA cells, CCF4 FRET ratio, at 4.98 µM, stronger effect = higher value.
Experiment [16] in a line: CHO cell viability loss – luminescence, single concentration, cytotoxicity control for TLR9-MyD88 binding inhibitor project (AID 588336; in the data active = inhibition above about 11%). Particulars: TLR9-MyD88 CHO cells cytotoxicity, at 4.98 µM, stronger effect = higher value.
Experiment [17] deals with Receptor-interacting serine/threonine-protein kinase 2 (Homo sapiens) (UniProt O43353). Briefly: NOD2-RIPK2 binding disruptors, retest, confirmation, fluorescence, CHO cells, BLA complementation, triplicate (AID 624370;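 active = mean inhibition across replicates above a set limit taken from the earlier primary screen, cut at about 21% in these data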;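 also: 0% = DMSO-only wells and the high end = clavulanate BLA-blocked wells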). Particulars: CCF4 FRET, at 4.98 µM, stronger effect = higher value.
The nature of experiment [18]: beta-lactamase reporter inhibitors in CHO cells, confirmation, artefact control for NOD2-RIPK2 interaction inhibitor project, cell-based, CHO-K1 CMV-bla, CCF4 FRET, fluorescence (AID 624371;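 active = mean inhibition above the low-control mean inhibition plus three low-control SD, cut at about 11% in these data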;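 also: 0% = DMSO only wells and 100% = clavulanate high control wells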). Particulars: CCF4 FRET ratio, counterscreen, at 4.98 µM, stronger effect = higher value. A general note: Counterscreens check selectivity or assay interference.
Experiment [19] concerns the target Oxysterols receptor LXR-beta (Homo sapiens) (UniProt P55055). Briefly: LXR agonists, Gal4 luciferase reporter, confirmation, counter-screen for hcDAF-12 agonist project, cell-based, luminescence, HEK293, H. contortus campaign (AID 743027;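 active = mean percent activation of the reporter above a cutoff set as the average over tested compounds plus their standard deviation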). Particulars: HEK293 Gal4-LXR tk-luc reporter, 24 h, at 6.8 µM, stronger effect = higher value, normalized: DMSO 0%, positive control 100%.

The subject of experiment [20] is Nuclear hormone receptor DAF-12 (Haemonchus contortus). Kind of experiment: H. contortus DAF-12 receptor agonists, confirmation, cell-based, luminescence, HEK293, lit1-tk-luc, triplicate (AID 743032;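 active = mean activation across triplicate tests above the threshold derived from the earlier primary screen, cut at about 5.5% in these data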;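 also: 0% = DMSO only wells and 100% = 3 µM Δ7-dafachronic acid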). Particulars: HEK293 hcDAF-12 lit1-tk-luc reporter, at 6.8 µM, stronger effect = higher value, % of Δ7-dafachronic acid response.

A number with no mark means an inactive call. The list shows a part of the results. The source made the active and inactive calls.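 The calls were made as follows, unless noted: active = mean inhibition of the triplicate above the hit cutoff set for the earlier primary screen (cut at about 25% in these data); inactive = the rest.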

Insulin-degrading enzyme (Homo sapiens), sequence (P14735 whole entry, looked up): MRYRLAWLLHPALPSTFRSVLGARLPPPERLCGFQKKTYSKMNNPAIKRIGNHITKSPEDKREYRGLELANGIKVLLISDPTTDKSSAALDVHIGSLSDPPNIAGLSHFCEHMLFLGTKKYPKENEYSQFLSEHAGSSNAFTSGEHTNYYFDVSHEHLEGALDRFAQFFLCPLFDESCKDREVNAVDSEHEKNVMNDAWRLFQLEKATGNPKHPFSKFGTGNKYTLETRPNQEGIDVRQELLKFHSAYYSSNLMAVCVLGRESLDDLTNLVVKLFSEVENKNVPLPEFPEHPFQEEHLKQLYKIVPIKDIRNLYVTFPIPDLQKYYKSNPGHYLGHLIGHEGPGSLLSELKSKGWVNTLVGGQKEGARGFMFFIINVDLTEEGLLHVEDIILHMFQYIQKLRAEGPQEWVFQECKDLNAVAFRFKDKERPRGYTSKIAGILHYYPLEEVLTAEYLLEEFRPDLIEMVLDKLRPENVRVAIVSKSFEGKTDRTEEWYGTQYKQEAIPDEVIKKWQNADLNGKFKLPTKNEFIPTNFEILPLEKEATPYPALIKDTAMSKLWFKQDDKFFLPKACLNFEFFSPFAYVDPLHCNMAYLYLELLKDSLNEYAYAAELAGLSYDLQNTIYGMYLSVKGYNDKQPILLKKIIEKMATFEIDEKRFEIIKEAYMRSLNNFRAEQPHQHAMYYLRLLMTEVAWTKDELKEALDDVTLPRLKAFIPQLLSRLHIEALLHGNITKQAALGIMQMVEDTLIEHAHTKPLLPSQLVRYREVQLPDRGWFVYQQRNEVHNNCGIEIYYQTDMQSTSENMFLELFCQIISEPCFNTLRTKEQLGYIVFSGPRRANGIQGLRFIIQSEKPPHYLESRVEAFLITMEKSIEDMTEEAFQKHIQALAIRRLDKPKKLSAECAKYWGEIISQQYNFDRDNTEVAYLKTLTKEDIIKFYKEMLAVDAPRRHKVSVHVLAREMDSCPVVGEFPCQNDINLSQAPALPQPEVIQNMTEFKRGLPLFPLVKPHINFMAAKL
Platelet-activating factor acetylhydrolase (Homo sapiens), sequence (Q13093 whole entry, looked up): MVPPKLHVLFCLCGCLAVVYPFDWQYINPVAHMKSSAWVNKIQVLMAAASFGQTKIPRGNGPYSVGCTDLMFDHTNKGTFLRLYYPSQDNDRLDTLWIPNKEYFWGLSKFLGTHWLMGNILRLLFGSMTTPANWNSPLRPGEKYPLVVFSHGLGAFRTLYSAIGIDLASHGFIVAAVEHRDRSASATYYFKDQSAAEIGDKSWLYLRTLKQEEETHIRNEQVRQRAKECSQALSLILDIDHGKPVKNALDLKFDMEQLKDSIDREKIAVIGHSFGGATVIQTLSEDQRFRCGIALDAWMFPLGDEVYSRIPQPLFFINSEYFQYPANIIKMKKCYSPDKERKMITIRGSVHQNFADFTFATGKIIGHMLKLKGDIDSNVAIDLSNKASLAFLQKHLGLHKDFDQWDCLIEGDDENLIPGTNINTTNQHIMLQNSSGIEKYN
Protein-arginine deiminase type-4 (Homo sapiens), sequence (Q9UM07 whole entry, looked up): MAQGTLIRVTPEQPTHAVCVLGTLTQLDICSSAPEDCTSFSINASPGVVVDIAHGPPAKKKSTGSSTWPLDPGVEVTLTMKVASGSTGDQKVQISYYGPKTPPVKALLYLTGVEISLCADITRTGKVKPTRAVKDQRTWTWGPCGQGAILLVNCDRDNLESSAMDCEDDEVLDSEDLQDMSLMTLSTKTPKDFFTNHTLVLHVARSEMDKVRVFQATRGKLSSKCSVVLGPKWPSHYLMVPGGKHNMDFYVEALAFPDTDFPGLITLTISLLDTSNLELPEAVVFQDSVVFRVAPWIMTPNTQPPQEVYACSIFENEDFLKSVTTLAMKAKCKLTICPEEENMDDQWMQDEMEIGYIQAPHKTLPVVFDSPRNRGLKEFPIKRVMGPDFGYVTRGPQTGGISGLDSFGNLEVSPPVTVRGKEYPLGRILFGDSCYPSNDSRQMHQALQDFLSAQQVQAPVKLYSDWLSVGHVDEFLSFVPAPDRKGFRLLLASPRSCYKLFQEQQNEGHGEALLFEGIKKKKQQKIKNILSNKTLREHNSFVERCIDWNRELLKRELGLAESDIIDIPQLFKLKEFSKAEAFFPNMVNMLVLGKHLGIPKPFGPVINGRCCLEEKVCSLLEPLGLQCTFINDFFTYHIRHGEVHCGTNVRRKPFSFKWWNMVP
Oxysterols receptor LXR-beta (Homo sapiens), sequence (P55055 whole entry, looked up, the tested form may be a part): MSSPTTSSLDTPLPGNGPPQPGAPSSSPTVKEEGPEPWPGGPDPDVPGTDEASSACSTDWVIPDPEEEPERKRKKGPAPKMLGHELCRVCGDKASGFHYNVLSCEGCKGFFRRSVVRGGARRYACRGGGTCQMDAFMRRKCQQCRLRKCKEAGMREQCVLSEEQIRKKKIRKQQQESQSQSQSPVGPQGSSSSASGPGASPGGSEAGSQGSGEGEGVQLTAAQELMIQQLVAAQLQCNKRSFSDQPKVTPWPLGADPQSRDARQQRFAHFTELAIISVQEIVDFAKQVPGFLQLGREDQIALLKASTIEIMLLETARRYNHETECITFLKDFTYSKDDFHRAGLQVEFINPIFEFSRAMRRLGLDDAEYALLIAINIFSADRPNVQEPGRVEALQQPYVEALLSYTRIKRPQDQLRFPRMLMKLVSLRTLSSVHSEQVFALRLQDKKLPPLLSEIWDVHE
Nuclear receptor coactivator 3 (Homo sapiens), sequence (Q9Y6Q9 whole entry, looked up, the tested form may be a part): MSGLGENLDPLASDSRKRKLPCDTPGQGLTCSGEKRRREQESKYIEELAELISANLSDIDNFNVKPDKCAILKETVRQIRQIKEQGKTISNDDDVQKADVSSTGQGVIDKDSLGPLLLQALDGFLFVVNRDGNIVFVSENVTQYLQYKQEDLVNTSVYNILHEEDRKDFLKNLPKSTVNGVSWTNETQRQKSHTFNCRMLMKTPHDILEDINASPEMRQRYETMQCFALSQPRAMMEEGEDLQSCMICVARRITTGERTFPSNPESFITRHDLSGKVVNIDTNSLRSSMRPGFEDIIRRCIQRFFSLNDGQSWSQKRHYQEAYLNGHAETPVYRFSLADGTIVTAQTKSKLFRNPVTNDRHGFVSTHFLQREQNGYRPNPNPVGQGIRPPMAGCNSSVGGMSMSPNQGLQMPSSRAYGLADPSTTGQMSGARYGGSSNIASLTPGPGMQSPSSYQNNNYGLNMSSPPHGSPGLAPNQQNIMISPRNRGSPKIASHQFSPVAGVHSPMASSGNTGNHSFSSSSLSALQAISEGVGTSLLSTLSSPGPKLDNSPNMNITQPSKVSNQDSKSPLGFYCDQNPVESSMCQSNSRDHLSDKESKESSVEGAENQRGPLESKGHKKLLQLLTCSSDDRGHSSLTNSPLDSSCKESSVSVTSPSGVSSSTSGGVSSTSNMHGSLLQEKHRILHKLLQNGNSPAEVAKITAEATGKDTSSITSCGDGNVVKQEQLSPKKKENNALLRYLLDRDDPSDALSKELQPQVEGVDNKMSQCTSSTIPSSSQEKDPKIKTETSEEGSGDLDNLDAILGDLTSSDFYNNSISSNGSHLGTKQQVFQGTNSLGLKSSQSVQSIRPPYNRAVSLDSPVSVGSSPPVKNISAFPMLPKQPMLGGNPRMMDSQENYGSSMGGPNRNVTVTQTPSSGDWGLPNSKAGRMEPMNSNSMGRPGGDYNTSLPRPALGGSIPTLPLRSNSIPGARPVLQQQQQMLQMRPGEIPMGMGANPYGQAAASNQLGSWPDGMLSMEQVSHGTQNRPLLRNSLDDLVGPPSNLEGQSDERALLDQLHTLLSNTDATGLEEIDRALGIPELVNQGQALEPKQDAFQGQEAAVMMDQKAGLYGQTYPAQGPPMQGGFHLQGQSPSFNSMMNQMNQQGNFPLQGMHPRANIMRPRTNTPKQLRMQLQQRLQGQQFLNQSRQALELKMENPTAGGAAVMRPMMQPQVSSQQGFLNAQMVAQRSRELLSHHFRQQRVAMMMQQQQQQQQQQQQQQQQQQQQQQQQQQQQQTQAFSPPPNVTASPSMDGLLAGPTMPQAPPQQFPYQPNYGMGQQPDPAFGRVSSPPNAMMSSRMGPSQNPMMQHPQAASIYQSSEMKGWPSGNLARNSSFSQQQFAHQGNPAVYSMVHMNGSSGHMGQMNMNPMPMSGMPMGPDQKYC
(Lyso)-N-acylphosphatidylethanolamine lipase (Mus musculus), sequence (Q8VD66 whole entry, looked up): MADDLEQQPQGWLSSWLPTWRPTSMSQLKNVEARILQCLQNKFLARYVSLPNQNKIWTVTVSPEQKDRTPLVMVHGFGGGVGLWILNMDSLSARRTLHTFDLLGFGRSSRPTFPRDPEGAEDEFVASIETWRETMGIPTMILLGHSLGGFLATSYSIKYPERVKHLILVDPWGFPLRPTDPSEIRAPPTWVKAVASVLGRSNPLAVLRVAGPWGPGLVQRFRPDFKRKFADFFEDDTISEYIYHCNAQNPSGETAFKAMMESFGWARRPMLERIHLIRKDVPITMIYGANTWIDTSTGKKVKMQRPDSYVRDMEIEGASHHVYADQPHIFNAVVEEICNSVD
Receptor-interacting serine/threonine-protein kinase 2 (Homo sapiens), sequence (O43353 whole entry, looked up): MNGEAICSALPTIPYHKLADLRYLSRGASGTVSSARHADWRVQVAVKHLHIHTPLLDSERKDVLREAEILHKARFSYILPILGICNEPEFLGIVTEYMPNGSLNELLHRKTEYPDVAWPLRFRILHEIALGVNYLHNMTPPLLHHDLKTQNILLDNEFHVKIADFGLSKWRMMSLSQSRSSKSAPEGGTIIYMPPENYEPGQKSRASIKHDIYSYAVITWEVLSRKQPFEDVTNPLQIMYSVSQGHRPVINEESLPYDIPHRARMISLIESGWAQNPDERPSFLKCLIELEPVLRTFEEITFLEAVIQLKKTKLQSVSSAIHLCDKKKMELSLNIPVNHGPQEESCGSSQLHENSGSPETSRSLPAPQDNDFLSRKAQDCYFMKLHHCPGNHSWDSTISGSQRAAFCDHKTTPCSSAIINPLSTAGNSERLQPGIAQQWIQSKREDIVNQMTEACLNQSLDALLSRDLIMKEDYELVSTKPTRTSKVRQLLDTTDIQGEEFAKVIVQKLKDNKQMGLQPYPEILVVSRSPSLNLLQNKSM

With `Cc1cc(C(=O)CSc2nc(N)cc(=O)[nH]2)c(C)n1CCc1ccc(Cl)cc1`, the inhibition was 74.3% (active) in experiment [1] and 13.4% in experiment [2].
Take `O=C(N/N=C/c1cccnc1)c1cc2ccccc2cc1O`: the figures for the inhibition in experiment [1] and in experiment [3] were 5.94% and 13.8%, respectively.
As to `CC1CCCCC1NC(=O)COC(=O)Cc1ccc(Cl)cc1` (configuration not stated), in [1], the inhibition was 22.3%.
Still for that read-out and setting: as for `Cc1ccc(S(=O)(=O)NCc2csc(C)n2)c(C)c1`, the figure is 2.33%.
Take `N#C/C(=C\c1ccc(O)c(O)c1)C(=O)NCc1ccccc1`: the inhibition in [4] is 43.1% (active); in experiment [5], 6.24%; in [3] it was 84.8% (active); in experiment [6], 30.8% (active).
On to `Cc1ccccc1-n1c(SCC(=O)Nc2cccc3ccccc23)nc(O)cc1=O`, for which the inhibition in experiment [1] is 4.9%.
For the compound `COc1ccc(/C=C/C(=O)c2cc(Br)ccc(=O)c2O)cc1`, in experiment [1], the inhibition was 20.5%.
Still for that read-out and setting: as for `CCCCC(=O)Nc1ccc2c(c1)C(=O)NC2=O`, the figure is 4.81%.
On the same count and under the same terms, as for `COC(=O)c1ccc(C(NC(=O)OCc2ccccc2)/C(C)=C/[C@@H](C)C(=O)NCc2ccc(OC)c(OC)c2)cc1` (some centres not stated), the figure is 36% (active); as for `COc1cccc(/C=N/NC(=O)c2[nH]nc3c2CCc2ccccc2-3)c1O`, 38.9% (active).
On to `Oc1c(Br)cc(/C=N/NC(=S)NCC2CCCO2)cc1Br` (configuration not stated), for which the inhibition in experiment [1] is 36.3% (active).
For `COc1ccc(C(=O)Nc2nc(-c3ccc(S(=O)(=O)N4CCOCC4)cc3)cs2)cc1`, the inhibition in experiment [4] was 3.32%; in experiment [5], 68.2% (active); in experiment [2] it was 18.9% (active); in [7], -12.4%; in experiment [8], -5.9%; in [9], 16.2%. The inhibition in experiment [10] was 21.5%; in [11] it was -11.1%; in [12], 40.2% (active).
For `O=C(/C=C(O)/C=C/c1ccc(O)cc1)/C=C/c1ccc(O)cc1`, the inhibition was 50% (active) in experiment [4]; 7.11% in [5]; 31.6% (active) in experiment [13]; 39.7% (active) in [14]; 42.9% in [15]; 6.33% in experiment [16]. The inhibition in experiment [17] was 64.2% (active); in experiment [18] it was 65.5% (active).
Turning to `N#CC1=C(N)Oc2c(sc3ccccc23)C1c1ccco1` (configuration not stated), the inhibition in [4] is 55.6% (active); in experiment [5], 39.4% (active). The activation in experiment [19] was -0.13%; in experiment [20], 1.83%.

For orientation: inhibition means the relative decrease from the control value, in per cent.

These data come from PubChem BioAssay.
